Compound activity deposited in PubChem BioAssay by National Center for Advancing Translational Sciences (NCATS).
This is a sample that favours compounds with a hit; in the whole collection about 4% have one here.
Caspase-1 inhib: blocks human caspase-1 allosterically or competitively | P29466 | Caspase-1 enzyme, Ac-WEHD-AFC fluorogenic rate | Potency, µM (series often up to 57.5 µM), without a hit: at the highest dose activity change, negative = inhibition, actives largely listed as inhibitors | 75,000 compounds, 0.03% hits;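 note: plate controls were vehicle for no effect and no substrate for full effect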
GBA activity: human lysosomal glucosylceramidase modulation. purified enzyme, resorufin glucoside fluorescence (screen aimed at inhibitors), 20 min. 48,000 compounds, 1.1% hits. P04062. Potency, µM. AID 360; in the data active = potency below about 15 µM; inconclusive = mostly about 16 µM to 33 µM;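 note: the screen sought inhibitors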
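Compounds titrated against 0.2 nM normal enzyme, 30 uM resorufin beta-D-glucopyranoside substrate, citrate/phosphate buffer with taurocholate and tween-20, pH 5.9. Reaction ran 20 min at room temperature; fluorescence (Ex 548/Em 600) gave AC50.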
TSHR agonist: activates the human thyroid stimulating hormone receptor; 73,000 compounds, 0.48% hits; Potency, µM (doses to about 57.1 µM), for inactives: at the highest dose activation, most hits filed as activators; HEK293-CNG-TSHR cells (CNG channel as cAMP sensor), membrane potential dye, cAMP; P16473; AID 926; active = well fitted activation curve with a large enough effect in the main read-out, with a control signal flat, not every such curve was filed as active; inconclusive = small, poorly fitted or top-dose-only effect, or a change in a side signal; inactive = no such curve, though single readings can be large or run the other way; % of control where 0% means no effect;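 note: the control signal comes from parental cells without the receptor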
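cAMP rise detected as CNG-channel membrane depolarization by fluorescent dye (emission 590 nm), 30 min after compound, following 60 min dye loading containing 100 uM RO 20-1724 at room temperature. Cells: TSHR/CNG HEK 293, with parental CNG HEK 293 as control.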
Bst PK mod: alters activity of Bacillus stearothermophilus pyruvate kinase; purified pyruvate kinase, luminescence ATP production; ribose 5-phosphate activator present at AC10; 51,000 compounds, 1.2% hits; AID 361; Potency, µM; in the data active = potency below about 11 µM; inconclusive = mostly about 12 µM to 25 µM;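 the screen sought inhibitors and activators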;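 note: scaled between full activation by ribose 5 phosphate and full inhibition by luteolin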
Caspase-7 inhib: allosteric or competitive inhibitors of human caspase-7; AID 889; P55210; Potency, µM (top dose mostly 57.5 µM), for the others: at the highest dose activity change, negative = inhibition, hits mostly inhibitors; 75,000 compounds, 0.02% hits; recombinant caspase-7, Ac-DEVD-AFC fluorescence rate; active = well fitted inhibition curve with a large enough effect in the main read-out, with a control signal flat, not every such curve was filed as active; inconclusive = small, poorly fitted or top-dose-only effect, or a change in a side signal; note: % of control where 0% means no effect
HEK293 cAMP ctrl: parental HEK293 cAMP activation (counter-screen). Potency, µM (doses to about 57.1 µM), for inactives: top-dose activation, hits mostly activators. 73,000 compounds, 2.5% hits. parental HEK293 CNG cAMP sensor, membrane potential fluorescence; note: % of control where 0% means no effect; nearly all actives have a fitted effect of over 55% in size
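Parental HEK 293 cells stably expressing a cAMP-gated CNG channel were loaded with membrane potential dye containing 100 uM RO 20-1724 for 60 min. Compound added for 30 min; depolarization read as fluorescence intensity at 590 nm.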
Starred values were filed as active, the others as inactive; i = inactive; ? = inconclusive; nt = no result given; ! = not active in a repeat; [ ] = dose if it differs, or a comment. Unless noted, calls come from the whole dose curve; as a rule, active = well fitted curve in the direction sought with a large enough effect; inconclusive = small, poorly fitted or top-dose-only effect, or another doubt; inactive = no such curve, though single readings can be large; an effect the other way counts as inactive or inconclusive. Potency is the fitted concentration of half-maximal effect.

SMILES	Caspase-1 inhib	GBA activity	TSHR agonist	Bst PK mod	Caspase-7 inhib	HEK293 cAMP ctrl
Oc1ccc2cc(SSc3ccc4cc(O)ccc4c3)ccc2c1	-4%	nt	?	nt	-3%	6%
O=C(CSC1=NCCN1)c1ccccc1	-5%[11.5 µM]	nt	-2%[11.4 µM]	nt	-1%[11.5 µM]	7%[11.4 µM]
O=C(OCCOc1ccccc1Cl)c1ccc(-n2cnnn2)cc1	-5%	>77	?	>57	-2%	40µM*
CCCCCCCCCCCCC/C=C\[C@H](O)[C@H](N)CO	nt	nt	3%	nt	nt	-4%
c1ccc2c(c1)nc(Nc1ccc3c(c1)OCO3)c1nnnn12	-11%	>77	6%	8.6*	-16%	14%
O=C(O)c1cc(-c2ccc(-c3ccccc3)cc2)nc2cc3ccccc3cc12	3%[11.5 µM]	nt	-2%[11.4 µM]	nt	-1%[11.5 µM]	5%[11.4 µM]
CCOC(=O)C1=C(c2ccccc2)NC(SCC(=O)Nc2ccc(C)cc2)=C(C#N)C1c1ccco1 (stereo unspecified)	-9%	12*	nt	>57	-11%	5%
CC(=O)Oc1ccc2occ(C(=O)c3cccs3)c2c1	-1%	nt	?	nt	1%	25µM*
Cc1cc(NC(=O)c2cc(-c3ccccn3)nc3ccccc23)no1	0%	>77	25%	>57	1%	18%
Cc1ccc(S(=O)(=O)N2CCN(C)CC2)cc1-c1nnc2c3ccccc3c(C)nn12	0%	>77	4µM*	>57	0%	2%
Cn1c(=N)n(CC(=O)C(C)(C)C)c2ccccc21	2%	13*	16%	>57	0%	29%
CCC/C=C(\CCC)C(NS(=O)(=O)CC12CCC(CC1=O)C2(C)C)c1ccc(C(=O)OC)cc1 (stereo unspecified)	2%	nt	nt	nt	-1%	17%
COC(=O)[C@@]1(Cc2ccc(OC)cc2)[C@H]2c3cc(C(=O)N4CCCC4)n(CCc4c[nH]c5cc(F)ccc45)c3C[C@H]2CN1C(=O)c1ccccc1	-3%	nt	2%	nt	-8%	17%
Cc1ccc2nc(-c3cccc(NC(=O)c4ccco4)c3)[nH]c2c1	4%	>77	18%	6.4*	0%	21%
Clc1ccc(-c2nnc(SCc3ccon3)o2)c(Cl)c1	-1%	>77	10%	10*	-2%	14%
O=C(Nc1ccc(-c2nc3ccccc3[nH]2)cc1)c1ccco1	-2%	?	0%	3.9*	-1%	-2%
CO/N=C1\CN(c2nc3c(cc2F)c(=O)c(C(=O)O)cn3C2CC2)CC1CN (stereo unspecified)	0%	nt	nt	nt	0%	nt
CC1=C(C(=O)OCc2ccc3c(c2)OCO3)C(c2ccc(Cl)cc2)NC(=O)N1 (stereo unspecified)	-2%	nt	32µM*	nt	-4%	18%
Cn1c(=O)c2c(nc(CN3CCN(c4cccc(Cl)c4)CC3)n2CCc2ccccc2)n(C)c1=O	-4%	>77	?	>57	-1%	7.9µM*
c1ccc(-c2ccc(CN3CCN(c4ncccn4)CC3)cc2)cc1	-5%	nt	?	nt	-5%	?
Nc1nc(N2CCCCC2)nc2ccccc12	-4%	nt	10%	8.5*	1%	10%
CCCCCS(=O)(=O)CCCCCCCCCCn1c(-c2ccc(O)cc2)c(C)c2cc(O)ccc21	0%	nt	15%	nt	0%	15%
COc1ccc(/C=C(\C#N)C(N)=O)c(OC)c1	0%[11.5 µM]	nt	5%[11.4 µM]	nt	1%[11.5 µM]	13%[11.4 µM]
CC(C)=CCC/C(C)=C/CO/N=C1/C[C@@H](O)[C@@H](O)[C@@H]2[C@@H]3C(=O)N(Cc4ccccc4)C(=O)[C@H]3CC[C@@H]12	-1%[11.5 µM]	nt	0%[11.4 µM]	nt	0%[11.5 µM]	-3%[11.4 µM]
CCSC1=C(C#N)C(c2cccs2)C(C(=O)OC)=C(C)N1 (stereo unspecified)	nt	nt	nt	>26	nt	nt
SMILES	Caspase-1 inhib	GBA activity	TSHR agonist	Bst PK mod	Caspase-7 inhib	HEK293 cAMP ctrl
Cc1cccc(-n2nnnc2SCC(=O)NCCN2C(=O)CSC2=O)c1	-1%	>77	0%	>57	1%	3%
N#Cc1nc(-c2ccco2)oc1N1CCN(c2cccc(Cl)c2)CC1	-2%	nt	?	>57	-2%	20µM*
CCCCCCCCCCCCCCCCOC[C@@H](COCC(F)(F)F)OP(=O)(O)OCO	nt	nt	20µM*	nt	nt	21%
CCOC(=O)c1oc2ccccc2c1CSc1nnnn1-c1ccccc1	-2%	>77	?	>57	-1%	16µM*
Cc1nc2cnc(Oc3cccc(Cl)c3)nc2n(Cc2ccc(F)cc2)c1=O	-4%	nt	?	nt	-9%	4µM*
COc1ccc(-c2ccc3c(n2)CCCN3C[C@H](O)CN2CCCc3nc(C)c(C)cc32)cc1	-13%[11.5 µM]	nt	-11%[11.4 µM]	nt	-16%[11.5 µM]	-7%[11.4 µM]
NC[C@](O)(CS(=O)(=O)O)c1ccc(Cl)cc1	-2%	nt	0.13µM*!	nt	1%	-2%
CCc1nnc(NC(=O)c2ccc(S(=O)(=O)N(CC)Cc3ccccc3)cc2)o1	1%	14*	1%	>57	3%	1%
c1ccc2nc3c(nc2c1)c1ccccc1n3CCN1CCOCC1	-12%	nt	16µM*	i	-13%	21%
CCCCC(c1nnnn1C1CCCC1)N1CCN(C(=O)c2ccco2)CC1 (stereo unspecified)	3%	>77	?	>57	1%	?
CN(C(=O)c1ccccc1C(=O)O)C1CC(C)(C)NC(C)(C)C1	-2%	nt	-1%	nt	1%	7%
COc1ccc(N(CC(=O)Nc2cccc(C)c2)S(=O)(=O)c2c(C)n[nH]c2C)cc1	0%	>77	-6%	>57	-2%	5%
CC(C)(C)c1ccc(C(=O)Nc2nonc2-c2nc3ccccc3[nH]2)cc1	0%	2.4*	-1%	>57	0%	4%
Cc1cc(/C=C/c2ccc3cc(N(C)C)ccc3[n+]2C)c(C)n1-c1ccccc1	-12%	nt	nt	nt	-24%	nt
COc1ccc2nc(C)cc(N3CC(C)OC(C)C3)c2c1 (stereo unspecified)	0%	>77	?	>57	-4%[0.00368 µM]	16µM*
CCCC/C=C/C(NC(=O)c1ccc(C(F)(F)F)cc1)c1ccccc1 (stereo unspecified)	3%	nt	?	nt	-2%	?
CCOc1ccccc1NC(=O)CCC(=O)Nc1ccc2nc(N3CCN(C)CC3)cc(C)c2c1	3%	9.6*	-19%	>57	-1%	-11%
CC[C@H](C)C(=O)O[C@@H]1CCC=C2C=C[C@H](C)[C@@H](CC[C@H]3C[C@@H](O)CC(=O)O3)[C@H]21	nt	nt	37%	nt	nt	11%
COc1ccc2c(c1)[C@]1(C)CCC[C@](C)(CO)[C@@H]1CC2	nt	nt	nt	nt	nt	-6%
COc1ccccc1N1CCN(C(c2cccs2)c2nnnn2C2CCCC2)CC1 (stereo unspecified)	-3%	>77	?	>57	-1%	13µM*
